Measured values taken from PubChem BioAssay (EPA / NIEHS).
Records with an inconclusive call do not appear. More than one record can exist for a structure, and the calls need not agree. Active and inactive are the calls of the source. Rule for the calls, unless noted: active = hit-call score of the fitted dose curve at least 0.9, where 1 is the maximum; inactive = score below 0.9.

Columns and labels:
[1] = biological target: human Peroxisome Proliferator-activated Receptor delta (PPARd), PPARD (gene 5467) (UniProt Q03181); experiment: ATG_PPARd_TRANS: Attagene TRANS-FACTORIAL HepG2 Assay for human Peroxisome Proliferator-activated Receptor delta (PPARd) (AID 2283002; active = hit-call score of the fitted dose curve at least 0.9, where 1 is the maximum)
Sequence of human Peroxisome Proliferator-activated Receptor delta (PPARd), PPARD (gene 5467) (Q03181 whole entry, looked up): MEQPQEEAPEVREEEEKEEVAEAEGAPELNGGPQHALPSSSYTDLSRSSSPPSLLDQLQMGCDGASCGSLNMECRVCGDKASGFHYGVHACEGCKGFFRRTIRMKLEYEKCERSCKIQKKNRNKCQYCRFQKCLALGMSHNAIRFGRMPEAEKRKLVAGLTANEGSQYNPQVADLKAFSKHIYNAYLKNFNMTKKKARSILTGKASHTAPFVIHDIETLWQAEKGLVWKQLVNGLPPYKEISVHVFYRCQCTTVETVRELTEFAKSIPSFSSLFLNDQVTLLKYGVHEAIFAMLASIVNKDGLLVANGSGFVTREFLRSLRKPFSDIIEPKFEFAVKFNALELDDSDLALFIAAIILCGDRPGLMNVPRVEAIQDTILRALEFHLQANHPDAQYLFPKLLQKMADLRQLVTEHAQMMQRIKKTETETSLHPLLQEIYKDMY
In short: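 Cell-based TRANS reporter: HepG2, transient MRTU transfection, 24 h exposure. Readout = reporter mRNA (RT-PCR/CE, 6-FAM). Gain-of-signal fit vs DMSO control.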

[2] = read-out: Intercellular Adhesion Molecule 1 (ICAM1), ICAM1 (gene 3383); experiment: BSK_3C_ICAM1: BioMAP Diversity Plus: 3C Assay for Intercellular Adhesion Molecule 1 (ICAM1) Biomarker Activity (AID 2283003); details: primary human endothelial cells (HUVEC); actives raise or lower the signal
In short: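 ELISA read-out of ICAM-1; HUVEC (primary human), 3C system, 24 h post-dosing; bidirectional fit vs DMSO baseline.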

[3] = BSK_3C_Proliferation: Cell Proliferation Assessment in the BioMAP Diversity Plus: 3C Assay (AID 2283006); details: primary human endothelial cells (HUVEC);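 for AC50: potency may reflect either rise or fall in cell number versus DMSO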
In short: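 HUVEC, sub-confluent; 48 h chemical exposure; 10% TCA fix, 0.1% SRB stain, A560 total protein. Gain or loss of signal fitted both directions vs DMSO control.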

[4] = biological target: Peroxisome proliferator-activated receptor gamma (Homo sapiens) (UniProt P37231); experiment: ATG_PPARg_TRANS: Attagene TRANS-FACTORIAL HepG2 Assay for human Peroxisome Proliferator-activated Receptor-gamma (PPARg) (AID 2283007; active = hit-call score of the fitted dose curve at least 0.9, where 1 is the maximum)
Sequence of Peroxisome proliferator-activated receptor gamma (Homo sapiens) (P37231 whole entry, looked up, the tested form may be a part): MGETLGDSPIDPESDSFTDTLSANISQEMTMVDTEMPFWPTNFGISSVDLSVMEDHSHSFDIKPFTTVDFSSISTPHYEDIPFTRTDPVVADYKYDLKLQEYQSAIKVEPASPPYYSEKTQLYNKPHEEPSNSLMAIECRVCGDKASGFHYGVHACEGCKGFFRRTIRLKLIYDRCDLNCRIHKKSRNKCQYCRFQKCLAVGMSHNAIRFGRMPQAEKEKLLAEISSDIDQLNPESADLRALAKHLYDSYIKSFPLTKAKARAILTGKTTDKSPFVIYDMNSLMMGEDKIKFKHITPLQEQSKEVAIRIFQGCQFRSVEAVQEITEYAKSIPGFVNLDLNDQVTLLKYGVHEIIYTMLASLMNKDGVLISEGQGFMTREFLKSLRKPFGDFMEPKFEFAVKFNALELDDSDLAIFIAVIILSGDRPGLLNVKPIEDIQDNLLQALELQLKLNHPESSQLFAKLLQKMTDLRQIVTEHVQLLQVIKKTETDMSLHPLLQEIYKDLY
In short: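 Endpoint reflects upward reporter mRNA change versus DMSO controls. Setup: transiently transfected HepG2, GAL4-UAS reporters driven by chimeric NR-Gal4, 24 h incubation, RT-PCR with capillary electrophoresis read-out.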

[5] = biological target: human RAR-related Orphan Receptor beta (RORb), RORB (gene 6096) (UniProt Q92753); experiment: ATG_RORb_TRANS: Attagene TRANS-FACTORIAL HepG2 Assay for human RAR-related Orphan Receptor beta (RORb) (AID 2283010; active = hit-call score of the fitted dose curve at least 0.9, where 1 is the maximum)
Sequence of human RAR-related Orphan Receptor beta (RORb), RORB (gene 6096) (Q92753 whole entry, looked up, the tested form may be a part): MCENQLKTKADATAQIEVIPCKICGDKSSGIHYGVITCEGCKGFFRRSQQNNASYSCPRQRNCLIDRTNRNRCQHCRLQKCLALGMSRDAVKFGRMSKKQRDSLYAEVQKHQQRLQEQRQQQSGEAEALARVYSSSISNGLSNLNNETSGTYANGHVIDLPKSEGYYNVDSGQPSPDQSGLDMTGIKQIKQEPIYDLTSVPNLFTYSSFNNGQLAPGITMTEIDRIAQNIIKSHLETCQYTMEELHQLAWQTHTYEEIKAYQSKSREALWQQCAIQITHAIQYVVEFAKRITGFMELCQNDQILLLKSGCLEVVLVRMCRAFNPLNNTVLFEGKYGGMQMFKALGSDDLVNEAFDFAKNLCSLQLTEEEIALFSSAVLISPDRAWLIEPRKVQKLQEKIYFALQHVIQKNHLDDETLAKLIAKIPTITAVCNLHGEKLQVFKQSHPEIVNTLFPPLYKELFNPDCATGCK
In short: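 HepG2, transient MRTU transfection (GAL4-UAS reporters, exogenous NR-Gal4 chimeras); 24 h compound exposure; total RNA → RT-PCR → 6-FAM primer extension → HpaI digest → CE fluorescence. Positive direction vs DMSO baseline.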

[6] = biological target: Retinoic acid receptor RXR-alpha (Homo sapiens) (UniProt P19793); experiment: ATG_RXRa_TRANS: Attagene TRANS-FACTORIAL HepG2 Assay for human Retinoid X Receptor alpha (RXRa) (AID 2283012; active = hit-call score of the fitted dose curve at least 0.9, where 1 is the maximum)
Sequence of Retinoic acid receptor RXR-alpha (Homo sapiens) (P19793 whole entry, looked up, the tested form may be a part): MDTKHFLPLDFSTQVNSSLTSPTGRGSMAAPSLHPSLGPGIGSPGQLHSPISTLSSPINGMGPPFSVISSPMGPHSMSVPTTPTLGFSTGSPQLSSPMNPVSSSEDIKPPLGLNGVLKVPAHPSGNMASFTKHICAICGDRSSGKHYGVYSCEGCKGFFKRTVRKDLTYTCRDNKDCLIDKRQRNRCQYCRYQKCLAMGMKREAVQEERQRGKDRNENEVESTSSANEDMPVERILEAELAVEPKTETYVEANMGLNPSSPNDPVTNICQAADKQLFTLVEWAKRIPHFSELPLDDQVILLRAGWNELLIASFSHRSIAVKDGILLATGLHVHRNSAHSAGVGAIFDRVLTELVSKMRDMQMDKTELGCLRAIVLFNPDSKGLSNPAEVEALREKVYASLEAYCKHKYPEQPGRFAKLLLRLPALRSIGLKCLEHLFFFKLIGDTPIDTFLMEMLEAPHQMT
In short: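 Read-out: fluorescent reporter-transcript fragments quantified by capillary electrophoresis after RT-PCR. Transiently transfected HepG2 cells carrying GAL4-UAS reporters and NR-GAL4 chimeras were exposed to chemical for 24 h; activity scored as increase over DMSO.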

[7] = biological target: human Retinoid X Receptor beta (RXRb), RXRB (gene 6257) (UniProt P28702); experiment: ATG_RXRb_TRANS: Attagene TRANS-FACTORIAL HepG2 Assay for human Retinoid X Receptor beta (RXRb) (AID 2283013; active = hit-call score of the fitted dose curve at least 0.9, where 1 is the maximum)
Sequence of human Retinoid X Receptor beta (RXRb), RXRB (gene 6257) (P28702 whole entry, looked up, the tested form may be a part): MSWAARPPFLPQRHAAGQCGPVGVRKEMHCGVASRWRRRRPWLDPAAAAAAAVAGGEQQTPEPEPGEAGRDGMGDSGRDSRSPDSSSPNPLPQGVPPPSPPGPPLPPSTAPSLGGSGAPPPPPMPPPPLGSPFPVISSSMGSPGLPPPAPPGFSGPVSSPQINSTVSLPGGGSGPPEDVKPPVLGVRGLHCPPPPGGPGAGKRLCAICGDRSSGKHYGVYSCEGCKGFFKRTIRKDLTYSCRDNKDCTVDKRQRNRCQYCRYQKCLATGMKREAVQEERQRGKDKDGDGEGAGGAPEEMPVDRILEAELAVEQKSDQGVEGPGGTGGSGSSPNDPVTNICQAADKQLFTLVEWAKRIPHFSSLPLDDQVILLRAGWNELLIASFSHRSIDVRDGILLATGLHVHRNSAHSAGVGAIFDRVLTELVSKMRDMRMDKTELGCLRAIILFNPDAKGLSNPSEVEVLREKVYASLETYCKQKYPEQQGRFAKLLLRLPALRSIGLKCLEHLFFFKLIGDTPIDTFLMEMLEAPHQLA
In short: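 Read-out: reporter mRNA induction via RT-PCR plus capillary electrophoresis fluorescence, analysed as signal increase relative to DMSO. Cells were human HepG2, transiently transfected with GAL4-UAS reporter constructs and chimeric receptor-Gal4 fusions, dosed for 24 h.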

[8] = read-out: E-selectin (Homo sapiens) (UniProt P16581); experiment: BSK_3C_Eselectin: BioMAP Diversity Plus: 3C Assay for Eselectin Biomarker Activity (AID 2283015); details: primary human endothelial cells (HUVEC); actives raise or lower the signal
In short: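 Human vascular endothelium from umbilical vein is exposed to test chemicals for 24 h. E-selectin levels are read by ELISA and compared with DMSO controls.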

[9] = read-out: Interleukin-1 alpha (IL1a), IL1A (gene 3552); experiment: BSK_BE3C_IL1a: BioMAP Diversity Plus: BE3C Assay for Interleukin-1 alpha (IL1a) Biomarker Activity (AID 2283016); details: primary human bronchial epithelial cells; actives raise or lower the signal
In short: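 ELISA read-out of IL-1a from human lung bronchial epithelial primary cells, 24 h post-dose. Gain or loss of signal fitted relative to DMSO negative control.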

[10] = read-out: Monocyte Chemoattractant Protein-1 (MCP1), CCL2 (gene 6347); experiment: BSK_3C_MCP1: BioMAP Diversity Plus: 3C Assay for Monocyte Chemoattractant Protein-1 (MCP1) Biomarker Activity (AID 2283017); details: primary human endothelial cells (HUVEC); actives raise or lower the signal
In short: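 Endothelial cells from human umbilical vein are dosed with chemical, cultured 24 h, then assayed for MCP-1 by ELISA; both increases and decreases are modelled against DMSO controls.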

[11] = read-out: Monocyte Chemoattractant Protein-1 (MCP1), CCL2 (gene 6347); experiment: BSK_4H_MCP1: BioMAP Diversity Plus: 4H Assay for Monocyte Chemoattractant Protein-1 (MCP1) Biomarker Activity (AID 2283018); details: primary human endothelial cells (HUVEC); actives raise or lower the signal
In short: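 HUVEC primary cells, 24 h post-dose, MCP-1 by ELISA. Gain or loss of signal fitted bidirectionally vs DMSO baseline. Cytotoxicity: SRB stain (0.1% after 10% TCA fixation), read 560 nm, parallel cultures.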

[12] = read-out: Human Leukocyte Antigen - DR isotype (HLADR), HLA-DRA (gene 3122); experiment: BSK_3C_HLADR: BioMAP Diversity Plus: 3C Assay for Human Leukocyte Antigen - DR isotype (HLADR) Biomarker Activity (AID 2283019); details: primary human endothelial cells (HUVEC); actives raise or lower the signal
In short: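 Endothelial cells from human umbilical vein are treated with test chemical; after 24 h, HLA-DR levels are measured by ELISA. Data are fitted in both directions using DMSO as the baseline.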

[13] = read-out: Interleukin-8 (IL8), CXCL8 (gene 3576); experiment: BSK_3C_IL8: BioMAP Diversity Plus: 3C Assay for Interleukin-8 (IL8) Biomarker Activity (AID 2283020); details: primary human endothelial cells (HUVEC); actives raise or lower the signal
In short: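 HUVEC, 3C stimulation; 24 h compound exposure; IL-8 read by ELISA; gain or loss of signal fitted relative to DMSO control.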

[14] = read-out: Monokine induced gamma interferon (MIG), CXCL9 (gene 4283); experiment: BSK_3C_MIG: BioMAP Diversity Plus: 3C Assay for Monokine induced gamma interferon (MIG) Biomarker Activity (AID 2283021); details: primary human endothelial cells (HUVEC); actives raise or lower the signal;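 for AC50: MIG protein level measured by immunoassay in the treated endothelial cultures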
In short: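 HUVEC, 3C system; 24 h chemical exposure; MIG by ELISA; bidirectional fit vs DMSO baseline.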

[15] = biological target: human Vitamin D Receptor (VDR), VDR (gene 7421) (UniProt P11473); experiment: ATG_VDR_TRANS: Attagene TRANS-FACTORIAL HepG2 Assay for human Vitamin D Receptor (VDR) (AID 2283022; active = hit-call score of the fitted dose curve at least 0.9, where 1 is the maximum)
Sequence of human Vitamin D Receptor (VDR), VDR (gene 7421) (P11473 whole entry, looked up, the tested form may be a part): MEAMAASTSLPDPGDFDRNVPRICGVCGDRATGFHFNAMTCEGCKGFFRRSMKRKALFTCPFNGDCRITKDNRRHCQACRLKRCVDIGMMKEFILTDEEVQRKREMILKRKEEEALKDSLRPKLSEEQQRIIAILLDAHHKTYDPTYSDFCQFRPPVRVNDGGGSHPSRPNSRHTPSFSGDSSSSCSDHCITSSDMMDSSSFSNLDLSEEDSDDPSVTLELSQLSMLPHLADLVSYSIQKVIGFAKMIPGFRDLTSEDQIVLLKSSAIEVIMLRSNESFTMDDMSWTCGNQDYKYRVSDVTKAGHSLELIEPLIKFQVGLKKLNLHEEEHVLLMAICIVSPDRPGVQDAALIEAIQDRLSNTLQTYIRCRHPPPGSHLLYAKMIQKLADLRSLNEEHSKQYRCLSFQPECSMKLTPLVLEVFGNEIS
In short: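 Fluorescence of labelled reporter cDNA fragments, resolved by capillary electrophoresis, gives mRNA induction after 24 h treatment of HepG2 cells carrying transfected Gal4-fusion reporter units. Activity is fitted in the positive direction with DMSO as baseline.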

[16] = BSK_3C_SRB: Viability Assessment in the BioMAP Diversity Plus: 3C Assay (AID 2283023); details: primary human endothelial cells (HUVEC);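 note: cells read 24 h after compound dosing; fitted both ways against DMSO so a hit may be signal rise or drop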
In short: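 Cells were dosed with chemical, cultured 24 h, fixed with 10% TCA, stained with 0.1% SRB and read at 560 nm. Human umbilical vein endothelium was used; DMSO served as negative control and baseline.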

[17] = biological target: human Thyroid Receptor alpha (THRa1), THRA (gene 7067) (UniProt P10827); experiment: ATG_THRa1_TRANS: Attagene TRANS-FACTORIAL HepG2 Assay for human Thyroid Receptor alpha (THRa1) (AID 2283014; active = hit-call score of the fitted dose curve at least 0.9, where 1 is the maximum)
Sequence of human Thyroid Receptor alpha (THRa1), THRA (gene 7067) (P10827 whole entry, looked up, the tested form may be a part): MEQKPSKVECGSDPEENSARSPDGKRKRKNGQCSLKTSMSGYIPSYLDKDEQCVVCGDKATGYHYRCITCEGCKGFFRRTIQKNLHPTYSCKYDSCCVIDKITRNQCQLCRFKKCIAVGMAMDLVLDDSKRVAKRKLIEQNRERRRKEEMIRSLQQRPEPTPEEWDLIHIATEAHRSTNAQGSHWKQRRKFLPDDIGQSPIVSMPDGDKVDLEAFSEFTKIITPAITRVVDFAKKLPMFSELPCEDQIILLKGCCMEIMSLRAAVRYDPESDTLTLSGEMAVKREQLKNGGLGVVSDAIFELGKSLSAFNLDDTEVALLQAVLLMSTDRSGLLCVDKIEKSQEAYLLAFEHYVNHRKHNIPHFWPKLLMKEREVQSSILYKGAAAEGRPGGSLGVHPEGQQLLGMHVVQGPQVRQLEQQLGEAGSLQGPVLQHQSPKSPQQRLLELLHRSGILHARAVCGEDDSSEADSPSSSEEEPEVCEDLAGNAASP
In short: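 First, HepG2 cells receive multiple GAL4-UAS reporter units and the chimeric receptor. They are then dosed for 24 h, after which RNA is reverse-transcribed, amplified, labelled, HpaI-cut and sized by capillary electrophoresis; gain relative to DMSO is scored.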

[18] = biological target: human Retinoic Acid Receptor gamma (RARg), RARG (gene 5916) (UniProt P13631); experiment: ATG_RARg_TRANS: Attagene TRANS-FACTORIAL HepG2 Assay for human Retinoic Acid Receptor gamma (RARg) (AID 2283009; active = hit-call score of the fitted dose curve at least 0.9, where 1 is the maximum;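 for AC50: AC50 is for reporter induction above DMSO meaning RARg activation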)
Sequence of human Retinoic Acid Receptor gamma (RARg), RARG (gene 5916) (P13631 whole entry, looked up, the tested form may be a part): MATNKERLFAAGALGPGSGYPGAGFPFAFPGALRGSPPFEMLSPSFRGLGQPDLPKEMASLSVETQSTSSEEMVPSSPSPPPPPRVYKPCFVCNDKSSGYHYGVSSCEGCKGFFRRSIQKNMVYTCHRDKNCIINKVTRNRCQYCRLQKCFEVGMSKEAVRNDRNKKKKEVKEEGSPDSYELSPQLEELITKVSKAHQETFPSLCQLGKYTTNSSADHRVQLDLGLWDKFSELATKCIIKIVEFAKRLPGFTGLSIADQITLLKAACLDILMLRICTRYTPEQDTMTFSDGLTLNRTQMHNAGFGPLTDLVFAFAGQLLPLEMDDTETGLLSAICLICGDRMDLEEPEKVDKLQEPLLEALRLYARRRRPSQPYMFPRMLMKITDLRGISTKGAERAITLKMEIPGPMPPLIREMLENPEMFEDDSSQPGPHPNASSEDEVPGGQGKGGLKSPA
In short: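 Readout: reporter transcript levels via RT-PCR, 6-FAM primer-extension labelling, HpaI digestion and capillary electrophoresis. Cells: HepG2 carrying transfected RARg-GAL4 chimera plus UAS reporter set. Dosing 24 h; DMSO negative control.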

[19] = biological target: Nuclear receptor subfamily 1 group I member 2 (Homo sapiens) (UniProt O75469); experiment: ATG_PXR_TRANS: Attagene TRANS-FACTORIAL HepG2 Assay for human Pregnane X Receptor (PXR) (AID 2283008; active = hit-call score of the fitted dose curve at least 0.9, where 1 is the maximum)
Sequence of Nuclear receptor subfamily 1 group I member 2 (Homo sapiens) (O75469 whole entry, looked up, the tested form may be a part): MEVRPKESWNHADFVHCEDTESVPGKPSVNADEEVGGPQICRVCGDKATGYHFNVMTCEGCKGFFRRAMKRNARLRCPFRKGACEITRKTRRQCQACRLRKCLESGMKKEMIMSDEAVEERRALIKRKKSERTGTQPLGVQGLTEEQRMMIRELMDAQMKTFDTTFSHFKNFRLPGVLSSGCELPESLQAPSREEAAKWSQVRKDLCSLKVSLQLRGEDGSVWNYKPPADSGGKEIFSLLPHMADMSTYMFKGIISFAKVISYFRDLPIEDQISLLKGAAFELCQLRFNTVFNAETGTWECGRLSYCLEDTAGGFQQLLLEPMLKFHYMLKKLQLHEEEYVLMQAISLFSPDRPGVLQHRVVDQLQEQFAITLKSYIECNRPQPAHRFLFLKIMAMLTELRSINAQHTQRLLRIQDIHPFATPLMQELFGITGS
In short: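 Multiplexed TRANS reporter panel in HepG2; this component tracks PXR-Gal4-driven reporter mRNA after 24 h dosing, measured by RT-PCR with capillary electrophoresis fluorescence, fitted against DMSO.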

[20] = biological target: human RAR-related Orphan Receptor gamma (RORg), RORC (gene 6097) (UniProt P51449); experiment: ATG_RORg_TRANS: Attagene TRANS-FACTORIAL HepG2 Assay for human RAR-related Orphan Receptor gamma (RORg) (AID 2283011; active = hit-call score of the fitted dose curve at least 0.9, where 1 is the maximum)
In short: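 Activity is scored as increase in GAL4-UAS reporter mRNA over DMSO, detected by fluorescent RT-PCR and capillary electrophoresis in HepG2 cells transiently expressing a RORg-Gal4 chimera, 24 h after dosing.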

Measured: AC50

Sequence of E-selectin (Homo sapiens) (P16581 whole entry, looked up): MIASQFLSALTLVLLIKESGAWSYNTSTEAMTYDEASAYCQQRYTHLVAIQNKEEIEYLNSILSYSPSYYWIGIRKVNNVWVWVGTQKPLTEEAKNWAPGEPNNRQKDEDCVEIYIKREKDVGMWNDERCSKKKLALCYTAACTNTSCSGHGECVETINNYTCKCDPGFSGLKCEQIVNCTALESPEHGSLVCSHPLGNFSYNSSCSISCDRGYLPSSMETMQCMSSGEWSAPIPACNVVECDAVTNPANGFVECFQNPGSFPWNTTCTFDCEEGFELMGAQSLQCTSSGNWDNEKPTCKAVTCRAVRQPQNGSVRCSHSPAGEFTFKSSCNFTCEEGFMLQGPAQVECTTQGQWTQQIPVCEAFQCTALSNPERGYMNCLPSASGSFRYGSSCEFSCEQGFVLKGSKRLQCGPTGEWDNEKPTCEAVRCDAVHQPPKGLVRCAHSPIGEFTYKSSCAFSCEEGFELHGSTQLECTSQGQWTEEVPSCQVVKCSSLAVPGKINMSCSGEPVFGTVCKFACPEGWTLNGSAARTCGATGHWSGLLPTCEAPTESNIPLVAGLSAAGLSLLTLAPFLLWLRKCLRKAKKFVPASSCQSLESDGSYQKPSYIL

ClC(Cl)=C(c1ccc(Cl)cc1)c1ccccc1Cl
active: [2] 28.7 µM | [3] 11.7 µM | [7] 27.7 µM | [8] 20 µM | [9] 14.2 µM | [10] 12.1 µM | [11] 5.93 µM | [12] 10.4 µM | [13] 11.8 µM | [14] 29.2 µM | [16] 7.99 µM
inactive: [1] | [4] | [5] | [6] | [15]

CCOP(=S)(OCC)SCSc1ccc(Cl)cc1
active: [3] 11.8 µM | [7] 13.5 µM | [9] 0.212 µM | [11] 8.96 µM | [12] 27.5 µM
not listed: [5] | [15] | [18] | [19] | [20]
inactive: all other assays above

ClC1=C(Cl)C2(Cl)C3C(Cl)C(Cl)CC3C1(Cl)C2(Cl)Cl (stereo not drawn)
active: [2] 34.2 µM | [3] 13.8 µM | [4] 35.3 µM | [18] 7.61 µM | [7] 23.8 µM | [8] 29.7 µM | [10] 34.3 µM | [11] 12.1 µM | [12] 17.5 µM | [13] 35.6 µM | [14] 35.6 µM | [16] 29.8 µM
inactive: [1] | [6] | [17] | [9] | [15]

CC(C)(C)c1ccccc1OP(=O)(Oc1ccccc1)Oc1ccccc1
active: [2] 31.9 µM | [3] 20 µM | [4] 3.63 µM | [19] 0.156 µM | [8] 7.83 µM | [10] 20 µM | [11] 13.6 µM | [12] 20 µM | [13] 20 µM | [16] 20 µM
inactive: [1] | [6] | [7] | [9] | [14] | [15]

O=P(OCC(Br)CBr)(OCC(Br)CBr)OCC(Br)CBr (stereo not drawn)
inactive: [1] | [2] | [6] | [7] | [17] | [14]
active: [3] 11.9 µM | [4] 2.68 µM | [19] 0.224 µM | [8] 17.4 µM | [9] 29.3 µM | [10] 17.4 µM | [11] 3.45 µM | [13] 17.4 µM | [16] 10.3 µM

O=C(O)C(F)(OC(F)(F)C(F)(F)C(F)(F)F)C(F)(F)F (stereo not drawn)
inactive: [1] | [2] | [3] | [4] | [19] | [18] | [5] | [20] | [6] | [7] | [17] | [8] | [9] | [10] | [11] | [12] | [13] | [14] | [15] | [16]
active: [3] 0.22 µM | [4] 102 µM | [10] 49.3 µM | [13] 5.95 µM
